From the supplement of paper PMC13380429
Unmarked numbers belong to inactive results.

System: Vero E6 infected with SARS-CoV-2
Assay: inhibition of SARS-CoV-2 cytopathic effect; higher = more antiviral protection, active = above 15
Conditions: 100 nM; 48 h

Structure (SMILES) | inhibition of SARS-CoV-2 cytopathic effect [%]
O=C(O)c1ccccc1-c1ccc(C(F)(F)F)cc1 [xenalipin] | 4.8
Oc1cc2c(cc1O)[C@H](Cc1cccc3ccccc13)NCC2 | -0.84
CCOC(=S)SSC(=S)OCC [dixanthogen] | -1.47
C=CCNc1c(O)cc2c(O)c1C[C@@H](C)C[C@H](OC)[C@H](O)[C@@H](C)/C=C(\C)[C@H](OC(N)=O)[C@@H](OC)/C=C\C=C(/C)C(=O)N2 [retaspimycin] | 6.54
C=C[C@@H]1C[C@]1(NC(=O)[C@@H]1C[C@@H](Oc2ncc(OC)c3ccc(Cl)cc23)CN1C(=O)[C@@H](NC(=O)OC(C)(C)C)C(C)(C)C)C(=O)NS(=O)(=O)C1CC1 [asunaprevir] | 3.96
O=C(Nc1ccccc1C(=O)Nc1ccc(CCO)cc1)c1ccc([N+](=O)[O-])cc1 | -1.82
Nc1ccc(S(=O)(=O)Nc2ccnn2-c2ccccc2)cc1 [sulfaphenazole] | 1.62
CO/N=C(\C(=O)N[C@@H]1C(=O)N2C(C(=O)O)=C(CSc3nc(C)c(CC(=O)O)s3)CS[C@H]12)c1csc(N)n1 [cefodizime] | -2
C[C@H](CCC(=O)O)[C@H]1CC[C@H]2[C@@H]3C[C@H](O)[C@@H]4C[C@H](O)CC[C@]4(C)[C@H]3CC[C@]12C [Hyodeoxycholic acid (HDCA)] | 1
CC1=C(/C=C/C(=C/C=C/C(C)=C/C(=O)O)c2ccc(C)cc2)C(C)(C)CCC1 | 1
NC(N)=Nc1nc(CSCC/C(N)=N/S(N)(=O)=O)cs1 [Famotidine] | -0.39
Cc1cc(-c2nc(C(=O)Nc3cn(C4CCOCC4)nc3C(N)=O)co2)ccn1 | -0.57
COc1ccc(-c2cc(C(F)F)nn2-c2ccc(S(N)(=O)=O)cc2)cc1F [deracoxib] | 3.5
CSC[C@H](N)C(=O)O [S-methylcysteine] | 1.96
CS(=O)(=O)c1ccc([C@@H](O)[C@@H](CF)NC(=O)C(Cl)Cl)cc1 [florfenicol] | -3.16
CC1(C)CCC(C)(C)c2cc(Cn3cccn3)c(/C=C/c3ccc(C(=O)O)cc3)cc21 [palovarotene] | 1.2
O=C(O)[C@H](Cc1c[nH]c2ccccc12)N1C(=O)c2ccccc2C1=O | -0.51
Cc1cc(C(=O)Nc2nc3cccc(Cl)c3n2[C@@H]2CCCCN(C(=O)/C=C/CN(C)C)C2)ccn1 | 0.57
N[C@H]1CC[C@H](N[C@@H]2C[C@H]2c2ccccc2)CC1 | 1.16
CNC(=O)[C@@H](NC(=O)[C@H](CC(C)C)[C@H](O)C(=O)NO)C(C)(C)C [marimastat] | -5.18

Structure (SMILES) | inhibition of SARS-CoV-2 cytopathic effect [%]
CC(=O)N[C@@H](CC(=O)O)C(=O)N[C@@H](CCC(=O)O)C(=O)O [spaglumic-acid] | -2.69
C=CC(=O)c1ccc2ccccc2c1 [JAK3-inhibitor-V] | -2.73
Nc1nc(N)nc(-c2cc(Cl)ccc2Cl)n1 [irsogladine] | 0.04
S=C=Nc1ccc(N=C=S)cc1 [bitoscanate] | -0.83
COc1ccc(-c2oc3c(CC=C(C)C)c(O)cc(O)c3c(=O)c2O)cc1 [icaritin] | 0.02
C[C@@H]1CN(c2c(F)c(N)c3c(=O)c(C(=O)O)cn(C4CC4)c3c2F)C[C@H](C)N1 [sparfloxacin] | 0.77
CN(C)c1cccc(-c2c3c(=O)n(-c4ccccc4Cl)[nH]c3cc(=O)n2C)c1 | 0.39
Cc1ncc(CSSCc2cnc(C)c(O)c2CO)c(CO)c1O [pyritinol] | 2.92
CCCN(CCC)[C@H]1CCc2ccc(O)cc2C1 [7-hydroxy-DPAT] | 0.54
CN(C)Cc1c(C(=O)NCCOc2ccc(C(=O)NO)cc2)oc2ccccc12 | -1.35
CCn1c(-c2nonc2N)nc2cncc(C(=O)N3CC[C@H](N)C3)c21 | 2.3
CC1(C)OC[C@@H](COC(=O)CCc2ccc(OC[C@@H](O)CNCCNC(=O)N3CCOCC3)cc2)O1 [landiolol] | -1.18
C[C@@H](NC(=O)c1ncnc(N)c1Cl)c1ncc(C(=O)Nc2cc(C(F)(F)F)c(Cl)cn2)s1 | 4.35
CN(C)CCNc1nc2cc(O)ccc2c2c1C(=O)c1ccccc1-2 | -1.3
CC(C)(O)CC(=O)O [beta-hydroxy-beta-methylbutyrate] | -6.91
CNCc1ccc(C)c(NC(=O)c2ccc(Nc3nc(-c4ccccc4)c4ccccc4n3)cc2)c1 | -1.92
CCc1cc(O)c(Oc2ccc(C(N)=O)cc2F)cc1F | 0.21
Nc1ccccc1S(N)(=O)=O [2-aminobenzenesulfonamide] | 3.94
Cc1ccc(S(=O)(=O)Cc2nc(-c3ccc(C(=O)NCc4cccnc4)cc3)oc2C)cc1 | -15.4
